Assay type in all cases: functional
In assay [1] the target is Solute carrier family 2, facilitated glucose transporter member 1 (Homo sapiens) (UniProt P11166). In words: ST_JUDE_LEISH: Cytotoxicity at 2uM final concentration against transgenic Leishmania Mexicana promastigotes LmGLUT1 that are glucose transport deficient and complemented with the human glucose transporter GLUT1. Activity is measured by DNA content using SYBR green in vitro.

Assay [2] concerns the target Hexose transporter 1 (Plasmodium falciparum) (UniProt O97467). As to the kind of experiment: ST_JUDE_LEISH: Cytotoxicity at 2uM final concentration against transgenic Leishmania Mexicana promastigotes LmPfHT that are glucose transport deficient and complemented with the Plasmodium falciparum hexose transporter. Activity is measured by DNA content using SYBR green in vitro.

Assay [3] addresses Glucose transporter (Leishmania mexicana) (UniProt O61059). In words: ST_JUDE_LEISH: Cytotoxicity at 2uM final concentration against transgenic Leishmania Mexicana promastigotes LmGT2 that are glucose transport deficient and complemented with the L. Mexicana glucose transporter 2. Activity is measured by DNA content using SYBR green in vitro.

Inhibition data for 16 compounds are collected here from ChEMBL document CHEMBL3433997, “St. Jude Leishmania screening dataset” (2016).

Chain of Solute carrier family 2, facilitated glucose transporter member 1 (Homo sapiens) (P11166 whole entry): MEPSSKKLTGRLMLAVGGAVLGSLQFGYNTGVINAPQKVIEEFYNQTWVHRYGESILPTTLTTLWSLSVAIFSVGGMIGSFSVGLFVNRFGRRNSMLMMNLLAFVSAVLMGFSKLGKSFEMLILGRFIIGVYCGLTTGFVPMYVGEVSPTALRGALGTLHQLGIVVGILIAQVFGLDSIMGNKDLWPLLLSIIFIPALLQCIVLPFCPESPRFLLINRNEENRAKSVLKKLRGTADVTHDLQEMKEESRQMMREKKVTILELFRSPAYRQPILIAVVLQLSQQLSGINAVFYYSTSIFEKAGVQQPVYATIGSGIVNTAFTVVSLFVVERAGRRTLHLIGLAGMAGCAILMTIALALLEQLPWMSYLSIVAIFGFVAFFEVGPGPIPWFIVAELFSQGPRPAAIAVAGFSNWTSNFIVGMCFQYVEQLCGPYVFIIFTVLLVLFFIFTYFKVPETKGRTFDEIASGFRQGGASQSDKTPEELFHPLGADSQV

In general, inhibition refers to the change of the read-out against control, counted positive when it falls. Take `N#Cc1ccc2c(c1)CCN(CCC1CCC(NC(=O)c3cccc(-c4ccc(F)cc4)c3)CC1)CC2` (stereo not drawn): the inhibition in assay [1] is 5.14%; in assay [2] it was 2.32%; in assay [3], 5.8%.

`COc1ccc2nccc([C@@H](O)CN3CCC(NC(=O)/C=C/c4c[nH]c5c(C)cccc45)CC3)c2c1`: the inhibition is 1.59% in assay [1], 1.23% in assay [2] and -5.23% in assay [3].

On to `O=C(Nc1cc(C(F)(F)F)ccc1Cl)c1ccc(Cn2cc(Br)cn2)cc1`, for which the inhibition in assay [1] was 1.23%; in assay [2] it was 0.15%; in assay [3], -9.62%.

Take `CC(C)c1ccc(NC(=O)c2ccc(CN3CCCN(Cc4cccc(Cl)c4)CC3)cc2)cc1`: the inhibition in assay [1] came to 0.69%; in assay [2], 1.46%; in assay [3], 1.59%.

For `Cc1ccc(F)cc1S(=O)(=O)NCC(C)c1ccc(NC(=O)Nc2cccc(F)c2)cc1` (stereo not drawn), the inhibition in assay [1] is 0.16%; in assay [2] it was 1.6%; in assay [3] it was -0.29%.

On to `COc1cc2nc(NCCc3ccccc3)nc(NCCCc3ccccc3)c2cc1OC`, for which the inhibition in assay [1] was 6.89%; in assay [2] it was 10.1%; in assay [3] it was 2.36%.

Regarding `CC(C)(C)NCc1cc(Nc2ccnc3cc(Cl)ccc23)ccc1F`, the values for the inhibition in assay [1], in assay [2] and in assay [3] were 7.77%, 8.36% and 9.71%, respectively.

`O=C(/C=C/c1ccc(Cl)c(Cl)c1)NCCCCCCN1CCCN(C(=O)Nc2cc(Cl)cc(Cl)c2)CC1`: the inhibition in assay [1] was 0.67%; in assay [2] it was 0.41%; in assay [3], -2.48%.

Take `O=C(NC1CCN(Cc2ccccc2)CC1)c1csc2nc(-c3ccc(Cl)cc3)cn12`: the inhibition stood at 4.09% in assay [1], 2.67% in assay [2] and 2.02% in assay [3].

In the case of `CCC(=O)N1CCc2cc(Br)cc(S(=O)(=O)N3CC(C)CC(C)C3)c21` (stereo not drawn), the inhibition in assay [1] amounted to 5.05%; in assay [2], 3.54%; in assay [3], 3.73%.

On to `Cc1ccc2nc(N(CCCn3ccnc3)C(=O)C=Cc3cccs3)sc2c1`, for which the figures for the inhibition in assay [1], in assay [2] and in assay [3] were 0.75%, 1.84% and -2.73%, respectively.

In the case of `N#Cc1ccc(-c2ccc(OCC(O)CN3CCCN(C(=O)C(c4ccc5c(c4)OCO5)N4CCN(C/C=C/c5ccccc5)CC4)CC3)cc2)cc1` (stereo not drawn), the inhibition worked out at 4.32% in assay [1], 2.9% in assay [2] and 2.95% in assay [3].

Consider `C=CCOC(=O)N1CCC(CNCc2cccc(-c3ccc(-c4nc5cccc(C)c5[nH]4)cc3)c2)C1` (stereo not drawn), for which the figures for the inhibition in assay [1], in assay [2] and in assay [3] were 6.3%, 8.62% and 9.02%, respectively.

On to `CC(C)Cc1nc2nc(N)nc(N)c2cc1C(C)C`, for which the inhibition in assay [1] stood at 1.84%; in assay [2], 4.17%; in assay [3], 1.5%.

As to `COc1cccc(Nc2nccc(NCC(O)c3cccc(C(F)(F)F)c3)n2)c1` (stereo not drawn), the inhibition came out at 4.86% in assay [1], 5.48% in assay [2] and 1.78% in assay [3].

In the case of `CCNc1cc(C(=O)N[C@@H](Cc2ccccc2)[C@H](O)CNCCc2ccccc2)cc(N2CCCC2=O)c1`, the inhibition in assay [1] was 0.28%; in assay [2], 1.31%; in assay [3], 0.88%.
